Bioassay records as filed in PubChem.
Hsp70 activator: switches on Hsp70 transcription | HeLa Hsp70 promoter luciferase reporter, luminescence; scaled: vehicle 0, proteasome-inhibitor control 100% | activation, % at 10 µM | 200,000 tested, 0.04% active;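 active = activation above the mean across all tested compounds plus 3 SD, cutoff set per campaign, cut at about 5.5% in these data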;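 note: 100% = MG132 at 30 µM as the positive control and 0% = DMSO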
SMARCA2 act: increases SMARCA2 function in MMTV reporter cells. MG213 cells, MMTV-luciferase reporter, dexamethasone, overnight. activation, % at 9.1 µM. 370,000 tested, 1% active. AID 652017; in the data active = activation above about 7.8%;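 note: 0% = vehicle wells and 100% = reference activator wells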
HIF act: HIF pathway transcriptional activation. U2OS HRE-luciferase reporter, luminescence; normalized: DMSO 0%, desferrioxamine 100%. activation, % at 7.5 µM (by protocol). 300,000 tested, 0.32% active. AID 1910;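 active = mean activation of at least 10% of the iron chelator positive control signal, with at least half of replicates also reaching 10%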
GalR3 antagonist: blocks the human galanin receptor 3; O60755; 360,000 tested, 0.44% active; AID 651719; HEK293 GalR3-CNG cAMP membrane potential fluorescence; galR3 body fused to GalR1 C-terminus; inhibition, % at 3 µM;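 active = inhibition above the screen-wide average plus 3 SD, cut at about 13% in these data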;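 note: forskolin and galanin both at EC90 stimulate the cells; cAMP rise reported by CNG channel membrane potential dye signal; 0% = forskolin plus galanin with DMSO and 100% = forskolin alone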
Target sequence (O60755 1-299 limits assumed): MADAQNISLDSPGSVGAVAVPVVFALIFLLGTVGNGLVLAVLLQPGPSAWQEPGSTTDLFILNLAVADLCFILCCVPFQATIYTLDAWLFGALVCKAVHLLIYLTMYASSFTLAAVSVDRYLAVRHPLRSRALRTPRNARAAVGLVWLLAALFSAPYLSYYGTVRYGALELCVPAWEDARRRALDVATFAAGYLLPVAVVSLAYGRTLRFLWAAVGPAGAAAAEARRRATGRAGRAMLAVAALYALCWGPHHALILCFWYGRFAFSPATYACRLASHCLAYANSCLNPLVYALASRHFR
FXN GAA850 act: activators of GAA850 frataxin (FXN) promoter. HEK293 lucGAA850 FXN promoter luciferase reporter, 24 h; percent of 10 µM SAHA response. activation, % at 6 µM. 360,000 tested, 0.56% active;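 active = activation above the average of all compounds screened plus 3 SD, cutoff fixed separately per campaign, cut at about 7.5% in these data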;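 note: 0% = DMSO wells and 100% = 10 µM SAHA wells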
GAA30 FXN cntr: GAA30 FXN promoter activation counter-screen. shares compounds with FXN GAA850 act. HEK293 lucGAA30 FXN promoter luciferase, 24 h; DMSO = 0%, 5 µM ipriflavone = 100%. activation, % at 6 µM. 1,900 tested, 66% active;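 active = mean activation above the mean of solvent-only control wells plus 3 SD, cut at about 22% in these data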;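 note: counterscreen of GAA850 promoter hits where activity marks nonselective or luminescence artifacts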
GAA850 confirm: GAA850 FXN promoter activation confirmation; 1,900 tested, 86% active; shares compounds with FXN GAA850 act; HEK293 lucGAA850 FXN promoter luciferase reporter, 24 h; 100% = activation by SAHA; activation, % at 6 µM;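 active = mean activation above a set limit taken from the primary screen, cut at about 8% in these data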;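 note: 0% = DMSO wells and 100% = 10 µM SAHA wells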
Starred values were filed as active, the others as inactive; . = no result given. Most compounds without a hit are left out; they make up all but 2.2% or so of the library.

SMILES	Hsp70 activator	SMARCA2 act	HIF act	GalR3 antagonist	FXN GAA850 act	GAA30 FXN cntr	GAA850 confirm
C=CCn1c(N)c(C(=O)NCCC2=CCCCC2)sc1=S	0	0	1	-6	7.6*	92*	35*
Cc1ccc(C)c(NC(=S)c2ccccn2)c1	0	5	2	-4	13*	78*	28*
O=C(NCc1ccco1)c1cc(-c2cccs2)on1	0	-2	21*	-5	26*	150*	56*
Cc1ccc(NC(=O)c2ccc(CS(=O)(=O)Cc3ccccc3C)o2)cc1C	.	-4	.	.	.	.	.
O=C(O)C1=C[C@@H](c2ccccc2)C[C@@H](OCCCCO)O1	.	0	1	-1	1	.	.
CC(=O)N1CN(S(=O)(=O)c2ccc(C)cc2)CC1C (stereo not given)	0	1	0	-13	12*	12	4
Cc1ccc(OCC(=O)NC2=NCCS2)cc1	0	3	1	2	0	.	.
O=C(COC(=O)c1cccnc1Cl)c1ccc2c(c1)OCCO2	0	2	2	-4	3	.	.
COC(=O)[C@]12C[C@H](CC(=O)N3CCOCC3)C(=O)N(Cc3ccc(Cl)cc3Cl)C1=C[C@H](C(C)(C)C)O[C@@H]2C	.	-4	.	.	.	.	.
CN(C)c1nc(N)c([N+](=O)[O-])c(NCc2ccccc2)n1	0	-2	.	2	7.6*	69*	25*
CC(=O)Nc1ccc2c(c1)Cc1cc(N3C(=O)C=CC3=O)ccc1-2	.	5	.	0	11*	-85	-6
COc1ccc(Nc2nc3ccc(OC)cc3s2)cc1	0	3	2	2	3	.	.
Cn1c(N2CCN(S(=O)(=O)c3ccc(Cl)cc3)CC2)nc2ccccc21	0	-4	0	-6	0	.	.
COc1ccc(-c2cc(-c3nnc(SCC(=O)Nc4ccccc4-c4ccccc4)n3N)[nH]n2)cc1	.	-5	.	.	.	.	.
COC(=O)[C@]12C[C@H](CC(=O)NCCc3ccccc3OC)C(=O)N(CCC3=CCCCC3)C1=C[C@H](C(C)C)O[C@@H]2C1CC1	.	-3	.	.	.	.	.
CCC(C)(C)NC(=O)C(NS(=O)(=O)c1cccs1)c1ccccc1 (stereo not given)	.	1	0	-9	10*	15	10*
COc1cccc(/C=C2\CC3(OC(=O)c4cccc(F)c4)CCCN2C3)c1 (stereo not given)	.	-3	.	.	.	.	.
O=C(Oc1c(CN2CCOCC2)cc(Cl)c2cccnc12)c1ccc(F)cc1	0	6	3	-4	0	.	.
O=C1[C@H]2[C@@H](c3ccc(F)cc3)N3C(=O)N(c4ccccc4)C(=O)[C@@]3(Cc3ccccc3)[C@H]2C(=O)N1C1CCCCC1	.	0	-1	-6	10*	23*	7
CCOC(=O)C(=O)C1=C(N2CCOCC2)/C(=C\c2ccc(F)cc2)CC1	0	4	0	-5	7.6*	18	9.0*
COc1ccc(C(=O)c2sc(Nc3ccccc3)nc2N)cc1OC	.	4	3	3	9.2*	-20	38*
COc1cc(-c2nc3ccccc3s2)ccc1O	0	3	3	-8	4	.	.
COc1ccc(-c2nnc(SCC(=O)N/N=C\C=C/c3ccco3)n2-c2ccc(C)cc2)cc1	.	-2	.	.	.	.	.
C=CCn1c(SCC(N)=O)nc2scc(-c3ccc(C)o3)c2c1=O	0	6	3	-4	8.2*	128*	43*
NC(=O)C1=CC2C3C=CC2(O)C(=O)OC3O1 (stereo not given)	.	3	.	-6	8.3*	-28	16*
SMILES	Hsp70 activator	SMARCA2 act	HIF act	GalR3 antagonist	FXN GAA850 act	GAA30 FXN cntr	GAA850 confirm
O=C(NNC(=O)C12CC3CC(CC(C3)C1)C2)c1ccccn1	.	3	0	-6	10*	-130	-37
CCN1CCCCC(NC(=O)c2cc(OC)c(OC)c(OC)c2)C1=O (stereo not given)	.	-4	.	.	.	.	.
COc1ccccc1C(=O)Nc1ccc(C(=O)/C=C/c2cccs2)cc1	0	6	1	3	8.5*	22*	13*
CCOCC(=O)Nc1nc2ccc(OC)cc2s1	0	7	2	0	1	.	.
Cc1ccccc1CSc1nnc2ccc(-c3ccncc3)nn12	0	-2	0	-3	7.7*	30*	13*
CC(C)c1ccc(/C=N/Nc2ccc(C(=O)O)cc2)cc1	-1	-4	-3	-4	-5	.	.
